Data on 39 sequences can be found in the supplement of paper PMC6555819.

In one experiment the test system is PPARg:RXRa DBDmut IVT, anti-RXR (DBD mutation: RXRa K156A/R161A, NR concentration 270 nM, RXRa partner concentration 90 nM). Nature of the experiment: PBM binding z-score (relative to random genomic background probes); higher = stronger binding; sequences stand for … in GC…GCGATTGACAGCGTAGAATGAAGG
The method in brief: (§1)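 On custom Agilent 4×180K arrays, double-stranded probes with 34-nt variable regions carried direct-repeat seeds, single-nucleotide variants, half-site ablations or random human genomic background. Ligand-free nuclear receptor dimers were applied for 1 h, and binding was read with antibodies against each partner (one per run). Binding z-scores come from regression-normalized fluorescence, with the random background probes as reference.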
For AATACAGCGTCATCGTAGGCCAGAGTACGCACAG, the PBM binding z-score was -0.562.
The same measure, in the same setting: with CGTCAAAGTTCAACTCAGGTAACGTAAAGCACGC the figure was 0.639; with ATATGTAGGTTAAGGGTGATTCAGGTTGGTTCGC, 7.67.
Consider CCAGACAGGTGAAAGATAACTCAGTCTGGTACGC, for which the PBM binding z-score is 1.22.
In turn, TCTAGTTGATCAAAGGTCACACACTCGAAATGCG had a PBM binding z-score of 2.34.
TCTCGGAGGACAGGAAGGTCAGAGCTTTCCAGAG returned a PBM binding z-score of 1.52.
CTCTAAAGGTCGGTTGAGGTGAGTATACGGATAA displayed a PBM binding z-score of 0.506.
Still for that read-out and setting: to CGTCCAAGGTCAGAGAGGTTAGTGAATGCCGAGT belongs 2.24.
Still for that read-out and setting: with CCGACTGCGGCAAGGTTACCATAACGCACAGCCA the figure was -0.209.
On the same count and under the same terms, with CCTAGCAGGACAATCTGGGTCACTCAAGGCTTGA the figure was 4.78; with AGGCAAAGTTCACTAGGTAACGTAAGATTCAGCT, 2.96.
On to CTCGAAAGGACGGTTGAGGTGAGTATACGGATAA, for which the PBM binding z-score is -0.361.
On the same count and under the same terms, with CGAACGAGGGCATGAGTCGATAGCAAATGCCGAT the figure was 2.97.
On the same count and under the same terms, with CCTACTTGGCCAAAAAGGTCATTGATGCCGATAA the figure was 1.07; with CCTACTGGGCCATCAGGTCATTAATATCAACGTT, 4.28; with TCTAGTTGGTCAGGGAGGTCACACACGACGGGTA, 2.21.
In the case of GCTAGCAGGCCAATTGGGTCACTCAATGACGGGC, the PBM binding z-score turned out to be 2.36.

The next experiment concerns PPARg:RXRa IVT, anti-PPARg (NR concentration 270 nM, RXRa partner concentration 90 nM). The description is as above. The method in brief:
as §1
Sequence CCTACTGGGCCAACGTCATTGATCAGTCAAAGCA had a PBM binding z-score of 4.
In the case of CCGACTCGGGCAGAAAGGTTACCATACCATCCGG, the PBM binding z-score amounted to 0.238.
Same read-out and setting: to CCTTCTGGGCCACGAAAGGTCATTGATTCAGTGA belongs 5.14; to ACTAGCAGGCCGAGGGTCACTCAAGATTAGTCCG, 1.16; to CCTATTAGTTGACCATAAGGGCAACCGAAGCTCG, 0.558.
Still for that read-out and setting: to ACTATTAGTTGACTTACGGCAACCGATACGACGC belongs 0.189; to CCGGCTAGGTCAATGGTCAGCTAAAGCAGCTCGC, 2.61.
TCTAGCAGGCCAGAGGGTCGCTCAAGAGGTACGG: the PBM binding z-score was -0.213.
Same read-out and setting: to ACTTCCGGGTCAACGAGGTTATAGCACGCGTATA belongs 5.27.
Same read-out and setting: with CCGACTGAGGCATAAGGTTACCATAAGCCAGCCC the figure was -0.451; with GGAACGAGGGCAAGTTGACAGCAGAGTTTGATGG, 3; with CCAGACTGGTGAGAAGGTAACTCAGCCTCGATTA, -0.378.
As for CGTCCAAGGTCAGAGAGGTCAGTGGATGCCGAGT, the PBM binding z-score is 3.74.
As for TCGGACAGGTGAAGGTAACTCAGGTACGCAGTCG, the PBM binding z-score was determined as 1.01.
For GCTATTAGTTGAAAGGGCAACCGAATGATTCTCG, the PBM binding z-score turned out to be 1.11.
In turn, ACAGACAGGTGATGAAGGTGACTCAGGCTATCAT yielded a PBM binding z-score of 0.845.
As for ACTATTAGTTGAGACGATGGCAACCGATAGGTTG, the PBM binding z-score was 0.0295.
The same measure, in the same setting: to ACACCAAGGTGATCGTGAGGTCGTTGATACTAAC belongs 1.04; to TGAATGAGGTTATAAAATCAGGGAACGTTGCAAA, 1.47.
Same read-out and setting: with TATACAGGGTCAAAAGCCAGAGTACGAATGTCGA the figure was 3.89.
The same measure, in the same setting: with ACTTACGGGTCACCGAGGTTATAGCACGCGTATA the figure was 5.23; with TCTGGTAGGTCAGTTGGTCAGCTAACGAGCTGCC, 4.52; with AATACAGCGTCATCGTAGGCCAGAGTACGCACAG, 0.0727.
Sequence CGTCAAAGTTCAACTCAGGTAACGTAAAGCACGC returned a PBM binding z-score of 2.02.
On the same count and under the same terms, to ATATGTAGGTTAAGGGTGATTCAGGTTGGTTCGC belongs 6.98; to CCAGACAGGTGAAAGATAACTCAGTCTGGTACGC, 0.571; to TCTAGTTGATCAAAGGTCACACACTCGAAATGCG, 4.45.
TCTCGGAGGACAGGAAGGTCAGAGCTTTCCAGAG displayed a PBM binding z-score of 0.389.
Still for that read-out and setting: to CTCTAAAGGTCGGTTGAGGTGAGTATACGGATAA belongs 1.04; to CGTCCAAGGTCAGAGAGGTTAGTGAATGCCGAGT, 2.47; to CCGACTGCGGCAAGGTTACCATAACGCACAGCCA, -0.134.
Sequence CCTAGCAGGACAATCTGGGTCACTCAAGGCTTGA returned a PBM binding z-score of 5.33.
The same measure, in the same setting: with AGGCAAAGTTCACTAGGTAACGTAAGATTCAGCT the figure was 4.77.
In turn, CTCGAAAGGACGGTTGAGGTGAGTATACGGATAA yielded a PBM binding z-score of -0.0316.
Same read-out and setting: with CGAACGAGGGCATGAGTCGATAGCAAATGCCGAT the figure was 1.89; with CCTACTTGGCCAAAAAGGTCATTGATGCCGATAA, 1.98.
CCTACTGGGCCATCAGGTCATTAATATCAACGTT yielded a PBM binding z-score of 5.01.
In turn, TCTAGTTGGTCAGGGAGGTCACACACGACGGGTA had a PBM binding z-score of 3.14.
Turning to GCTAGCAGGCCAATTGGGTCACTCAATGACGGGC, the PBM binding z-score was found to be 3.11.

For the next experiment, the system named is PPARg DBDmut:RXRa IVT, anti-PPARg (DBD mutation: PPARg1 K132A/R137A, NR concentration 270 nM, RXRa partner concentration 90 nM). Described as above. The method in brief:
as §1
Consider CCTACTGGGCCAACGTCATTGATCAGTCAAAGCA, for which the PBM binding z-score is -0.653.
Still for that read-out and setting: with CCGACTCGGGCAGAAAGGTTACCATACCATCCGG the figure was -1.52; with CCTTCTGGGCCACGAAAGGTCATTGATTCAGTGA, 1.99; with ACTAGCAGGCCGAGGGTCACTCAAGATTAGTCCG, -0.888.
As to CCTATTAGTTGACCATAAGGGCAACCGAAGCTCG, the PBM binding z-score worked out at 0.33.
On the same count and under the same terms, to ACTATTAGTTGACTTACGGCAACCGATACGACGC belongs 0.614; to CCGGCTAGGTCAATGGTCAGCTAAAGCAGCTCGC, -1.05; to TCTAGCAGGCCAGAGGGTCGCTCAAGAGGTACGG, -1.68.
Still for that read-out and setting: with ACTTCCGGGTCAACGAGGTTATAGCACGCGTATA the figure was 1.78; with CCGACTGAGGCATAAGGTTACCATAAGCCAGCCC, -0.747.
The same measure, in the same setting: with GGAACGAGGGCAAGTTGACAGCAGAGTTTGATGG the figure was -0.195; with CCAGACTGGTGAGAAGGTAACTCAGCCTCGATTA, -1.06.
Take CGTCCAAGGTCAGAGAGGTCAGTGGATGCCGAGT: the PBM binding z-score was found to be 0.146.
On the same count and under the same terms, with TCGGACAGGTGAAGGTAACTCAGGTACGCAGTCG the figure was -0.211; with GCTATTAGTTGAAAGGGCAACCGAATGATTCTCG, 0.0571; with ACAGACAGGTGATGAAGGTGACTCAGGCTATCAT, 0.651.
On the same count and under the same terms, with ACTATTAGTTGAGACGATGGCAACCGATAGGTTG the figure was 0.79; with ACACCAAGGTGATCGTGAGGTCGTTGATACTAAC, -0.599; with TGAATGAGGTTATAAAATCAGGGAACGTTGCAAA, 1.21.
On to TATACAGGGTCAAAAGCCAGAGTACGAATGTCGA, for which the PBM binding z-score was determined as 1.82.
The same measure, in the same setting: to ACTTACGGGTCACCGAGGTTATAGCACGCGTATA belongs 2.17; to TCTGGTAGGTCAGTTGGTCAGCTAACGAGCTGCC, -0.0249; to AATACAGCGTCATCGTAGGCCAGAGTACGCACAG, 0.418.
The same measure, in the same setting: with CGTCAAAGTTCAACTCAGGTAACGTAAAGCACGC the figure was 0.699; with ATATGTAGGTTAAGGGTGATTCAGGTTGGTTCGC, 1.59.
Still for that read-out and setting: with CCAGACAGGTGAAAGATAACTCAGTCTGGTACGC the figure was -0.176; with TCTAGTTGATCAAAGGTCACACACTCGAAATGCG, 1.08.
Turning to TCTCGGAGGACAGGAAGGTCAGAGCTTTCCAGAG, the PBM binding z-score is -1.38.
Still for that read-out and setting: to CTCTAAAGGTCGGTTGAGGTGAGTATACGGATAA belongs 0.0568; to CGTCCAAGGTCAGAGAGGTTAGTGAATGCCGAGT, -0.113; to CCGACTGCGGCAAGGTTACCATAACGCACAGCCA, -0.21.
For CCTAGCAGGACAATCTGGGTCACTCAAGGCTTGA, the PBM binding z-score was -0.134.
On the same count and under the same terms, with AGGCAAAGTTCACTAGGTAACGTAAGATTCAGCT the figure was 1.25; with CTCGAAAGGACGGTTGAGGTGAGTATACGGATAA, 0.142; with CGAACGAGGGCATGAGTCGATAGCAAATGCCGAT, -0.75.
On the same count and under the same terms, to CCTACTTGGCCAAAAAGGTCATTGATGCCGATAA belongs 0.866.
Take CCTACTGGGCCATCAGGTCATTAATATCAACGTT: the PBM binding z-score turned out to be 0.502.
The sequence TCTAGTTGGTCAGGGAGGTCACACACGACGGGTA gave a PBM binding z-score of 0.418.
On the same count and under the same terms, to GCTAGCAGGCCAATTGGGTCACTCAATGACGGGC belongs -0.977.
